Data: the supplement of paper PMC9694430
Counter-ions that a name gives are not always drawn.

system: LOC_OS02G08530-cb003; assay: thermal shift delta Tm vs DMSO control; higher = stronger stabilization (binding); conditions: 12.5 µM; protein concentration 2 µM
Summary of the method: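 Heating from 25°C to 95°C at 0.05°C/s, fluorescence was recorded for 19.5 μl wells of 2 μM E. coli-expressed, purified rice kinase domain in 100 mM potassium phosphate pH 7.5, 150 mM NaCl, 10% glycerol and 5 × SYPRO Orange with compound in DMSO. Boltzmann fits gave melting temperatures for this differential scanning fluorimetry assay. The shift reported is the mean of three replicates against the DMSO-only protein.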
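Also: purified Escherichia coli-expressed rice kinase domain construct.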

Structure (SMILES) | thermal shift delta Tm [°C]
COc1ncc(-c2ccc3nccc(-c4ccnnc4)c3c2)cc1NS(=O)(=O)c1ccc(F)cc1F | 0.74
CNC(=O)c1cc(COc2nnc(Nc3ccc(Cl)cc3)c3ccoc23)ccn1 [Telatinib] | 0.69
COc1cc2nccc(Oc3ccc(NC(=O)C4(C(=O)Nc5ccc(F)cc5)CC4)cc3)c2cc1OC [Cabozantinib malate (XL184)] | 1.12
C1=N/C2=N/c3ccc(OCCN4CCCC4)c(c3)COC/C=C/COCc3cccc(c3)C(=C1)N2 [Pacritinib (SB1518)] | 4.85
N#Cc1cnc(Nc2cc(NC[C@H]3CNCCO3)c(C(F)(F)F)cn2)cn1 | 0.87
COc1cc(N2CCN(C)CC2)ccc1Nc1nccc(-c2cn(C)c3cnccc23)n1 | 3.48
CC(C)(C)NS(=O)(=O)c1cncc(-c2cc(F)c3nc(N)nn3c2)c1 | 0.86
CCNC(=O)C#Cc1ccc2c(C(=Nc3ccc(CN(C)C)cc3)c3ccccc3)c(O)[nH]c2c1 | 2.16
O=C1NC(=O)[C@@H](c2cn3c4c(cccc24)CCC3)[C@@H]1c1c[nH]c2ccccc12 [Tivantinib (ARQ 197)] | 0.76
O=S(=O)(c1cccc2c(I)cccc12)N1CCCNCC1 | 0.35
CCN1CCN(Cc2ccc(C(=O)Nc3ccc(C)c(Oc4ccc5c(c4)CC(=O)N5)c3)cc2C(F)(F)F)CC1 | 0.8
C[C@@H](Nc1cc(F)cc(F)c1)c1cc(C(=O)N(C)C)cc2c(=O)cc(N3CCOCC3)oc12 | 0.37
C[C@H](CN(C)C)Oc1nc(Nc2cc3cccc(Cl)c3cn2)cnc1C#N | 1.68
CNC(=O)c1cc(Oc2ccc(NC(=O)Nc3ccc(Cl)c(C(F)(F)F)c3)cc2)ccn1 [Sorafenib] | 1.8
COc1ccc(Cl)cc1NC(=O)Nc1cc(C)nc2ccccc12 | 0.89
O=C(c1cccc(Cl)c1F)N1CCN(Cc2cccc(Nc3nccs3)n2)CC1 | 2.51
CNC(=O)c1ccc(C)c(-n2c(C)cc(OCc3ccc(F)cc3F)c(Br)c2=O)c1 | 0.96
CCn1c(-c2nonc2N)nc2c(C#CC(C)(C)O)ncc(OC[C@H]3CCCNC3)c21 | 0.64
CCC[C@H](NC(=O)/C(C#N)=C/c1cccc(Br)n1)c1ccccc1 [Degrasyn (WP1130)] | -0.39
OC1CCC(Nc2ncc3nc(Nc4c(F)cc(F)cc4F)n([C@H]4CCOC4)c3n2)CC1 (some centres undefined) [Tanzisertib(CC-930)] | 1.25
CN(C)C/C=C/C(=O)Nc1cc2c(Nc3ccc(F)c(Cl)c3)ncnc2cc1O[C@H]1CCOC1 [Afatinib (BIBW2992) Dimaleate] | 1.12
Cc1cc(O)c(-c2ccc([C@@H](C)CN)cc2)c2c1[nH]c(=O)c1sccc12 [OTS514 hydrochloride] | 1.3
Cc1ccc(F)c(NC(=O)Nc2ccc(-c3cccc4[nH]nc(N)c34)cc2)c1 [Linifanib (ABT-869)] | 3.05
COc1cc(N2CCC(N(C)C)CC2)ccc1Nc1ncc(Cl)c(Nc2ccccc2P(C)(C)=O)n1 | 5.8
